According to PubChem BioAssay AID651610 (Broad Institute, 2012):
Screen size: about 360,000 compounds; about 3,900 (1.1%) were called active. Shown is part of a subset that was picked to be rich in actives. Values without a mark were called inactive.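 The calls were made as follows: active = mean replicate inhibition score of at least 50 and every replicate individually at or above 50; inconclusive = only one of the two criteria met; inactive = mean below 50 and not all replicates reaching 50.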

Test: blockers of JRFL envelope-mediated fusion – HeLa-JRFL effector, CEM21 target cells, luciferase, primary screen (AID 651610);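 also: 0% = plate neutral controls and 100% = maraviroc near 300 nM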
Conditions: HeLa-JRFL Env/CEM21 cell fusion, hits give high values; at 16.7 µM unless noted

Row | Structure (SMILES) | inhibition
1 | C[C@@H]1CN([C@@H](C)CO)C(=O)Cc2cc(NS(=O)(=O)c3cccs3)ccc2O[C@@H]1CN(C)C(=O)Nc1ccc(C(F)(F)F)cc1 | 0.927%
2 | CN1C(=O)c2cc(NC(=O)c3cscn3)ccc2OC[C@H]2O[C@@H](CC(=O)NCC3CC3)CC[C@H]21 | -0.83%
3 | O=C(CC1C(=O)NCCN1Cc1ccc(-c2ccccc2)cc1)NCc1ccncc1 (centres undefined) | -0.899% [at 12.3 µM]
4 | Cc1cc(C)cc(OCC(=O)NCc2cc(C)nc3ccccc23)c1 | 31.3% [at 12.3 µM]
5 | C[C@H]1CN([C@@H](C)CO)C(=O)c2cc(NC(=O)Nc3cccc4ccccc34)ccc2O[C@@H]1CN(C)C | 3.97%
6 | O=C(COc1ccccc1[N+](=O)[O-])N/N=C/c1ccc[nH]1 | -18.2% [at 12.3 µM]
7 | C[C@@H]1CN([C@@H](C)CO)C(=O)c2cc(-c3ccccc3F)cnc2O[C@H]1CN(C)C(=O)C1CC1 | 15%
8 | CO[C@@H]1CN(C)C(=O)c2cc(NS(=O)(=O)c3ccccc3)ccc2OC[C@@H](C)N(C(=O)NC(C)C)C[C@@H]1C | 3.87%
9 | Cc1cccc([C@@H]2[C@@H]3C(=O)N(Cc4ccccc4)C(=O)[C@@H]3[C@]3(Cc4ccc(Cl)cc4)C(=O)N(c4cccc(Cl)c4)C(=O)N23)c1 | -14.5% [at 12.3 µM]
10 | O=C1[C@H]2[C@@H](c3ccc(F)cc3)N3C(=O)N(c4ccc(C(F)(F)F)cc4)C(=O)[C@@]3(Cc3ccccc3)[C@H]2C(=O)N1C1CCCCC1 | 79% [at 12.3 µM] (active)
11 | CCOc1cc(/C=C(/C#N)c2ccc(Cl)cc2)cc(Cl)c1OCC(=O)O | 58% [at 12.3 µM] (active)
12 | CCCCn1c(SCC(=O)NCCc2ccc(OC)c(OC)c2)nc2c1c(=O)n(C)c(=O)n2C | 114% [at 12.3 µM] (active)
13 | C[C@H]1CN([C@@H](C)CO)C(=O)c2cc(NC(=O)NC3CCCCC3)ccc2O[C@@H]1CN(C)S(=O)(=O)c1cccs1 | 7.17%
14 | Cc1ccc(S(=O)(=O)Nc2ccc3ncccc3c2)cc1 | 60.8% [at 12.3 µM] (active)
15 | Cc1ccc(O)c(-c2cc(C(=O)NCc3ccccc3)[nH]n2)c1 | -126% [at 12.3 µM]
16 | CC1CCCN(c2cccc3c2S(=O)(=O)N(Cc2ccc(F)cc2)[C@@H](C)[C@H](c2ccccc2)O3)C1 (some centres undefined) | -2.41% [at 12.3 µM]
17 | CCOC(=O)C(C)Oc1cccc2c(=O)n(CC(=O)N3CCc4ccccc43)ccc12 (centres undefined) | -10.8% [at 12.3 µM]
18 | COc1ccc(C(CNC(=O)c2ccc(NS(=O)(=O)c3ccc(F)c(C)c3)cc2)N(C)C)cc1 (centres undefined) | -1.84% [at 12.3 µM]
19 | N#Cc1ccccc1-n1c(N)c(C(=O)N2CCCC2)sc1=S | 59.1% [at 12.3 µM] (active)
20 | CC1CCN(C(=O)c2ncn3c2C(=O)N[C@@H](C)C3)CC1 | 131% [at 12.3 µM] (active)
21 | O=C(N/N=C\c1cc2c(cc1Cl)OCO2)c1ccc(Br)s1 | -61.6% [at 12.3 µM]
22 | COc1ccc(CC(N)c2csc(NC(=O)Cc3ccccc3)n2)cc1 (centres undefined) | -13.2% [at 12.3 µM]

Row | Structure (SMILES) | inhibition
23 | COc1ccc(CNC(=O)C[C@H]2CC[C@H](NC(=O)Nc3ccc4c(c3)OCO4)[C@H](CO)O2)cc1 | 15.7%
24 | C[C@@H]1CN([C@@H](C)CO)S(=O)(=O)c2ccc(C#C[C@@H](C)O)cc2O[C@@H]1CN(C)CC1CC1 | -13.5%
25 | O=C(Cc1ccccn1)NCC[C@H]1CC[C@@H](NS(=O)(=O)c2ccc(F)cc2)[C@H](CO)O1 | -7.4%
26 | O=C(COC(=O)COc1cc(Cl)c(Cl)cc1Cl)NC1CC1 | 1.57% [at 12.3 µM]
27 | C[C@@H]1CCCCO[C@@H](CN(C)Cc2ccncc2)[C@@H](C)CN([C@@H](C)CO)C(=O)c2cc(NC(=O)Nc3ccc(F)cc3)ccc2O1 | -4.96%
28 | Cc1ccccc1S(=O)(=O)NCC[C@@H]1CC[C@H](NC(=O)C2CC2)[C@@H](CO)O1 | 0.439%
29 | CC(Oc1ccc(-c2ccccc2)c(F)c1)c1ccn(S(=O)(=O)c2cccc3ccccc23)n1 (centres undefined) | 58.1% [at 12.3 µM] (active)
30 | Cc1nc(Nc2ccc(S(=O)(=O)N3CCCC3)cc2)c2nnn(Cc3ccccc3)c2n1 | 11.3% [at 12.3 µM]
31 | CCOC(=O)C1C(C)C(C(C)(C)C)N(S(=O)(=O)c2ccc(C)cc2)C1c1ccccc1 (centres undefined) | 77.2% [at 12.3 µM] (active)
32 | C[C@@H]1CN([C@@H](C)CO)C(=O)c2cc(NC(=O)C3CCCCC3)ccc2O[C@@H](C)CCCCO[C@H]1CN(C)C(=O)Nc1ccc2c(c1)OCO2 | -19.1%
33 | CCOC(=O)[C@]12CCC=C1N(CCC1=CCCCC1)C(=O)[C@H](CC(=O)NCc1ccc(C)o1)C2 | -8.89% [at 12.3 µM]
34 | C=CC1=CCN(S(=O)(=O)C(C)(C)C)[C@@H]1CCO | 21.3% [at 12.3 µM]
35 | O=S1(=O)c2c(cccc2N2CCCC2)O[C@H](COCc2ccccc2)CN1C1CC1 | -8.42% [at 12.3 µM]
36 | CNc1nccc(-c2ccc(Cl)cc2)c1C#N | 58.1% [at 12.3 µM] (active)
37 | COc1ccc(CN(C)C[C@@H]2OCCCC[C@@H](C)Oc3ccc(NC(=O)Nc4ccc(OC)cc4)cc3C(=O)N([C@@H](C)CO)C[C@@H]2C)cc1 | -18.5%
38 | COc1ccccc1S(=O)(=O)N[C@@H]1CC[C@H](CC(=O)N2CCN(C)CC2)O[C@@H]1CO | -0.692%
39 | C[C@H](CO)N1C[C@H](C)[C@@H](CN(C)C(=O)CCC(F)(F)F)OCCCC[C@H](C)Oc2ccc(NC(=O)C3CCCCC3)cc2C1=O | -45.1%
40 | CCC(C(=O)NC(C)(C)C)n1c(-c2ccccc2)nc2ccccc21 (centres undefined) | -10.4% [at 12.3 µM]
41 | CCOC(=O)C1=C(CN2CCc3ccccc32)NC(=O)NC1c1cccc([N+](=O)[O-])c1 (centres undefined) | 64.3% [at 12.3 µM] (active)
42 | CNC[C@@H]1Oc2c(NC(=O)C3CCOCC3)cccc2C(=O)N([C@@H](C)CO)C[C@H]1C | -14.2%
43 | COc1ccccc1CNc1nc(Nc2ccccc2Cl)c2sccc2n1 | 20.5% [at 12.3 µM]
44 | COc1ccccc1-c1cnc2c(c1)C(=O)N([C@@H](C)CO)C[C@H](C)[C@H](CN(C)C(=O)c1ccncc1)O2 | 2.54%

Row | Structure (SMILES) | inhibition
45 | O=C(CSc1nnc(Cc2ccccc2)n1-c1ccccc1)N1CCOCC1 | -26.5% [at 12.3 µM]
46 | COc1ccc(NC(=O)Nc2ccc3c(c2)C(=O)N([C@@H](C)CO)C[C@@H](C)[C@@H](CN(C)Cc2ccncc2)OCCCC[C@@H](C)O3)cc1 | -12.5%
47 | Cc1noc(C)c1S(=O)(=O)Nc1ccc2c(c1)CC(=O)N([C@H](C)CO)C[C@H](C)[C@H](CN(C)S(=O)(=O)c1cn(C)cn1)O2 | -15.2%
48 | CS(=O)(=O)N1[C@H](C#N)[C@H](c2ccc(C#CC3CCCC3)cc2)[C@H]1CO | 1.54%
49 | O=C(COC(=O)Cn1cnc2ccccc2c1=O)NCc1ccccc1Cl | 0.405% [at 12.3 µM]
50 | CC(C)(C)NC(=O)C(CCc1ccccc1)n1c(=O)c(-c2ccccc2)nc2ccccc21 (centres undefined) | 20.1% [at 12.3 µM]
51 | CCCCn1c(SCc2ncc(-c3ccccc3)o2)nc2cc(S(N)(=O)=O)ccc21 | 32.4% [at 12.3 µM] (active)
52 | C[C@H](CO)N1C[C@H](C)[C@@H](CN(C)C(=O)Nc2ccc3c(c2)OCO3)OCCCC[C@H](C)Oc2ccc(NC(=O)Nc3ccc4c(c3)OCO4)cc2C1=O | -2.35%
53 | CCCCC[C@@H]1C=C(C(=O)OCC)[C@H](c2ccccc2)N1S(=O)(=O)c1ccc(C)cc1 | -5.02% [at 12.3 µM]
54 | O=C(O)CC/C(=C\c1cc2c(cc1Br)OCO2)c1nc2ccccc2s1 | -9.93% [at 12.3 µM]
55 | Nc1nc2n(n1)C(c1ccco1)CC(c1ccc(Cl)c(Cl)c1)N2 (centres undefined) | -24.3% [at 12.3 µM]
56 | CC1(Cc2cccc(C#N)c2)C(=O)Nc2ccc(-c3cccc(C(F)(F)F)c3)cc21 (centres undefined) | 76.4% [at 12.3 µM] (active)
57 | COc1ccc2c3c([nH]c2c1)[C@@H](CO)N(C(=O)c1ccccc1)CC31CCN(Cc2cccnc2)CC1 | -8.66%
58 | COC(=O)[C@]1(Cc2ccccc2)N[C@H](CN(C)S(=O)(=O)c2ccc(OC(F)(F)F)cc2)[C@@H]2C(=O)N(Cc3ccccc3)C(=O)[C@@H]21 | 48.1% [at 12.3 µM]
59 | CCCN(C)C[C@H]1OCCCC[C@@H](C)Oc2ccc(N(C)C)cc2C(=O)N([C@H](C)CO)C[C@@H]1C | 0.797%
60 | C[C@H](CO)N1C[C@H](C)[C@@H](CN(C)S(=O)(=O)c2cn(C)cn2)OCCCC[C@H](C)Oc2ccc(NC(=O)Cc3ccccc3)cc2C1=O | -9.54%
61 | O=C(Nc1ccc(N2CCN(C(=O)c3ccccc3)CC2)c(Cl)c1)c1ncn[nH]1 | 5.87% [at 12.3 µM]
62 | CCNC(=O)Nc1ccc2c(c1)C(=O)N(C)[C@H]1CC[C@@H](CC(=O)N[C@@H](C)c3ccccc3)O[C@H]1CO2 | 0.456%
63 | COc1cccc(S(=O)(=O)Nc2ccc3c(c2)C(=O)N(C)C[C@@H](OC)[C@@H](C)CN[C@@H](C)CO3)c1 | 3.22%
64 | O=C(C[C@@H]1C[C@H]2c3cc(NC(=O)Nc4ccccc4)ccc3O[C@H]2[C@@H](CO)O1)NC1CCCCC1 | 6.41%
